Test results: PubChem BioAssay (NCATS)
Inconclusive results are not listed. The call rests on the fitted dose curve; in most records, active means well fitted curve in either direction with a large enough effect (not every such curve was filed as active); inconclusive means small, poorly fitted or top-dose-only effect, or another doubt; inactive means flat fitted curve, though single readings scatter.

Experiment: AP1 Signaling Pathway (AID 357);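 further: ME-180 reporter cells stimulated with EGF at its EC50 level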
Details: ME-180 AP-1-bla reporter, EGF-induced, beta-lactamase ratio, 5 h; at 7.69 µM (top of the series)
From the text: NCGC Assay Overview: Activator protein-1 (AP-1), a transcription factor, plays an important role in tumor genesis by regulating genes involved in cell proliferation, differentiation, apoptosis, and angiogenesis. AP-1 activity is induced by a complex network of signaling pathways that involves extracellular signals, such as growth factors. The AP-1 protein complex formed from c-Fos and c-Jun binding to the AP-1 response element results in transcriptional activation of genes containing such elements within their promoter. Low molecular weight molecules have been discovered and developed to modulate various components of these signaling pathways, for example, MAP kinase inhibitors. However, many points of pathway modulation remain untested due to the lack of chemical probes making this signaling locus of general interest. Using a beta-lactamase reporter-gene under control of the AP-1 response element, a cell-based assay [CellSensor(TM) AP-1-bla ME-180 developed by Invitrogen Corp.] was used to measure EGF-induced signaling. Library compounds were measured for their ability to modulate positively or negatively the action of EC50 EGF on reporter gene activity. Compounds were screened in a titration series in 1536-well format. Positive and negative modulators were identified based on the AC50 values derived from the screening data.
NCGC Assay Protocol Summary: 2500 cells/5uL in Opti-MEM medium containing 0.5% dialyzed FBS, 0.1 mM NEAA, 1 mM sodium pyruvate and 10 mM HEPES was dispensed into 1536-well plates and cells were cultured at 37 degrees Celsius overnight. […] After centrifugation at 1000 rpm for 2 seconds the plates were incubated at 37 degrees Celsius for 5 hours. 1 uL of CCF4-dye mixture was added to each well. After incubated at room temperature for 2.5 hours the plates were measured on an EnVision plate reader at Excitation 405nm, Emission1=460nm and Emission 2=530nm. The %Activity was determined from the ratio of 460nm/530nm.
On the % scale 0 is the no-effect control and ±100 the full control effect.

Activity change, negative = inhibition, inactive:
CN1[C@@H]2CC[C@H]1CC(OC(=O)[C@@H](O)c1ccccc1)C2 (stereo not given in full) 9.45%

Same assay, conditions: ME-180 AP-1-bla reporter, EGF-induced, beta-lactamase ratio, 5 h; at 7.69 µM (top of the series) unless noted

Activity change, negative = inhibition, inactive:
Cn1c(=O)c(-c2ccc(Cl)cc2)nc2cnc(OCc3ccccc3)nc21 -12.6%
COc1cccc(Cn2c(=O)cnc3cnc(Oc4cccc(Cl)c4)nc32)c1 -19.7%
Cn1cccc1C(=O)N1CCC2(CCCN(c3cccc(-c4ccccc4)c3)C2)CC1 7.29%
Cc1ccccc1-c1ccc2ncnc(N(C)C)c2c1 13.7%
COCCn1c(=O)c(CCc2ccccc2)nc2cnc(N3CCOCC3)nc21 -24.7%
COc1ccccc1CN1CCC2(CC1)CCN(C(=O)c1ccco1)CC2 -17.3%
N#Cc1cccc(NC(=O)N2CC[C@@]3(CCCN(C(=O)c4cnccn4)C3)C2)c1 -6.32%
Cc1cnc(CNc2cc(-c3ccoc3)ncn2)cn1 -2.94%
Cc1noc(C)c1-c1nc(N(C)Cc2ccco2)c2ccccc2n1 -1.42%
COCCn1c(=O)c(-c2ccc(OC)cc2)nc2cnc(Nc3cccc(OC)c3)nc21 -2.99%
CN(C)c1ccc(-c2cncnc2Nc2ccccc2)cc1 -29.4%
COc1ccccc1CN1CCCC2(CCN(C(=O)c3ccco3)CC2)C1 -11.6%
CN[C@@H](CC(C)C)C(=O)N[C@@H]1C(=O)N[C@H](CC(N)=O)C(=O)N[C@@H]2C(=O)N[C@H]3C(=O)N[C@H](C(=O)N[C@H](C(=O)O)c4cc(O)cc(O)c4-c4cc3ccc4O)[C@H](O)c3ccc(c(Cl)c3)Oc3cc2cc(c3O[C@H]2O[C@@H](CO)[C@@H](O)[C@@H](O)[C@@H]2O[C@@H]2C[C@](C)(N)[C@H](O)[C@H](C)O2)Oc2ccc(cc2Cl)[C@@H]1O 4.27% [at 17.2 µM]
CN(C)c1ncc2nc(-c3ccc(Cl)cc3)c(=O)n(C[C@H]3CCCO3)c2n1 9.11%
COCCNc1ncnc2ccc(-c3ccc(N(C)C)cc3)cc12 -29.4%
COC(=O)N1CCC[C@@]2(CCN(C(=O)NC(C)C)C2)C1 -4.17%
COc1ccc(C(=O)N2CCC[C@@]3(CCN(C(=O)Nc4cccc(C#N)c4)C3)C2)cc1 -11.5%
COc1ncc2nc(-c3ccc(F)cc3)c(=O)n(CCC#N)c2n1 13.2%
Cn1cc(C(F)(F)F)nc1-c1ccc(OC[C@@H](O)CNCCOc2ccc(O)c(C(N)=O)c2)cc1 -8.84% [at 38 µM]
COc1ccc(Oc2ncc3ncc(=O)n(Cc4ccc(F)cc4)c3n2)cc1 -18.4%
CS(=O)(=O)N1CCC2(CCCN(c3cccc(-c4ccccc4)c3)C2)CC1 -13.4%
O=c1c(-c2ccc(Cl)cc2)nc2cnc(N3CCOCC3)nc2n1C1CC1 6.61%
COCC(=O)N1CCC2(CC1)CCN(c1ccccc1)CC2 -2.33%
c1cncc(-c2cc(-n3ccnc3)ncn2)c1 -4.01%
Cc1cnc(CNc2ncnc3ccc(-c4ccc(C(=O)N(C)C)cc4)cc23)cn1 -13.6%
COc1ccccc1CNc1ccnc(-c2ccc(N(C)C)cc2)n1 -10.1%
CNc1ncncc1-c1ccccc1C 7.16%
COc1ccc(-n2c(=O)c(-c3cccs3)nc3cnc(Nc4ccccc4)nc32)cc1 -7.98%
COc1ccccc1CNc1cc(-c2ccccc2Cl)ncn1 -13.2%

Same assay, conditions: ME-180 AP-1-bla reporter, EGF-induced, beta-lactamase ratio, 5 h; at 17.2 µM (top of the series)

Activity change, negative = inhibition, inactive:
OCCN1CCN(CC/C=C2\c3ccccc3Sc3ccc(C(F)(F)F)cc32)CC1 16.2%
CCCN[C@@H](C)C(=O)Nc1ccccc1C -5.22%
C[C@@H](C(=O)O)c1cccc(C(=O)c2ccccc2)c1 5.98%
O[C@@](CCN1CCCCC1)(c1ccccc1)C1CCCCC1 7.19%
CN1[C@@H]2CC[C@H]1CC(OC(=O)[C@@H](O)c1ccccc1)C2 (stereo not given in full) -8.08%

Same assay, conditions: ME-180 (cervical carcinoma) AP-1-bla reporter, EGF-induced, beta-lactamase ratio, 5 h; at 38 µM (top of the series)

Activity change, negative = inhibition, inactive:
OCCN1CCN(CC/C=C2\c3ccccc3Sc3ccc(C(F)(F)F)cc32)CC1 29.4%
CCCN[C@@H](C)C(=O)Nc1ccccc1C 7.83%
C[C@@H](C(=O)O)c1cccc(C(=O)c2ccccc2)c1 9.29%
O[C@@](CCN1CCCCC1)(c1ccccc1)C1CCCCC1 17.8%
CN1[C@@H]2CC[C@H]1CC(OC(=O)[C@@H](O)c1ccccc1)C2 (stereo not given in full) -8.54%
